Many of the other results were omitted from the sample, so hits are more common in it than they were.
IkB sig inh = IkB pathway inhibition in ABC-DLBCL cells. ABC-DLBCL IkBa-CBG/CBR dual luciferase ratio, 4 h; response scale: scaled: untreated 0%, proteasome inhibitor 100%. 0.04% of 110,000 active. Potency, µM (top dose mostly 57.1 µM), without a hit: top-dose IkBa stabilization activation; active = well fitted curve in the direction sought with a large enough effect in the signal ratio, not every such curve was filed as active; inconclusive = small, poorly fitted or top-dose-only effect, or a change in a side signal; the % refers to the signal ratio;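 also: the direction sought is a rising ratio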
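Curves were fitted separately to fusion (green), unfused (red) and ratio luminescence, then classed by r2, magnitude and activity. Cells: OCI-Ly3, 4 h compound plus doxycycline at 37C; 10 uM MG-132 defined full response.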
CRE Fsk mod = alters forskolin-stimulated CRE reporter signaling in CHO cells. AID 662. 2.5% of 71,000 active. CHO CRE-bla reporter (cAMP response element driving beta-lactamase), forskolin EC10, beta-lactamase ratio. Potency, µM (titrated, usually from 38.2 µM), for the others: top-dose activity change, negative = inhibition, most hits filed as activators; active = well fitted activation curve with a large enough effect in the signal ratio, with a control signal flat, not every such curve was filed as active; inconclusive = small, poorly fitted or top-dose-only effect, or effect the other way, or a change in a side signal; the % refers to the signal ratio; also: % of control where 0% means no effect
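Modulation of forskolin-driven signalling is measured in CHO cells carrying a CRE-controlled beta-lactamase reporter. Cells are stimulated with EC10 NKH 477 in the presence of titrated compound for 3 h at 37 °C, then loaded with CCF4 for 2 h at room temperature.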
Peg3 imprint = genomic imprint erasure induction. mouse ES Peg3-LacZ reporter, beta-gal luminescence, 40 h. Potency, µM (highest dose often 60.7 µM), inactives show at the highest dose activity change, positive = activation, most hits filed as activators. 0.02% of 110,000 active
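Imprint erasure is scored as LacZ activity from the silenced maternal Peg3 allele in feeder-free female ES cells cultured 40 h with LIF. Luminescence is normalized to in-plate negative controls and fitted to the Hill equation.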
ERK AVP block = vasopressin-driven ERK pathway inhibition. HEK293-V1b, vasopressin-stimulated pERK AlphaScreen. Potency, µM (doses to about 57.5 µM), without a hit: at the highest dose activity, negative = inhibition, actives largely listed as inhibitors. 0.99% of 72,000 active. AID 995; also: % is scaled to controls: 0 for no effect and ±100 for the full control effect; nearly all actives have a fitted effect of over 55% in size
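V1b-HEK293 cells; cpd 30 min 37C; 25 nM vasopressin 5 min; lyse 10 min; AlphaScreen beads 5 hr RT. Normalized to DMSO basal and 25 nM vasopressin; AC50 by Hill fit.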
* marks the source's active call; other numbers are inactive results; [ ] = remark or other dose. Unless noted, calls follow the shape of the dose curve; as a rule, active = well fitted curve in the direction sought with a large enough effect; inconclusive = small, poorly fitted or top-dose-only effect, or another doubt; inactive = no such curve, though single readings can be large; an effect the other way counts as inactive or inconclusive. Potency is read from the fitted curve at half-maximal effect.

O=C(NC1CCCCC1)c1cnn2c(C(F)(F)F)cc(-c3ccco3)nc12 was read as IkB sig inh -0.5%, CRE Fsk mod 7.94µM*, Peg3 imprint -20.1% and ERK AVP block -2.5%.
`FC(F)(F)c1ccccc1-c1nccc(-n2ccnc2)n1` gave IkB sig inh -0.4%[11.4 µM], CRE Fsk mod inconclusive, Peg3 imprint -12.9% and ERK AVP block -17.7%.
`CC[C@@H]1OC(=O)[C@@H](C)[C@H](O[C@@H]2C[C@@](C)(OC)[C@@H](O)[C@H](C)O2)[C@H](C)[C@H](O[C@@H]2O[C@@H](C)C[C@@H](N(C)C)[C@H]2O)[C@@](C)(O)C[C@H](C)C(=O)[C@@H](C)[C@H](O)[C@@]1(C)O` gave IkB sig inh 2.4%[11.4 µM] and CRE Fsk mod inconclusive.
For Cc1ccc(C2/C(=C(\O)c3c(C)nc4ccccn34)C(=O)C(=O)N2CCCN(C)C)o1 (stereo not drawn) the results were IkB sig inh -1.9%, CRE Fsk mod 13.7%, Peg3 imprint 12.7% and ERK AVP block -14.6%.
`COc1cccc(Nc2ncc3nc(C)c(=O)n(CCC#N)c3n2)c1` gave IkB sig inh -7.1%[11.4 µM], CRE Fsk mod 10µM* and ERK AVP block inconclusive.
Screening COc1ccccc1-c1nc(C(N)=O)c2[nH]c(=O)n(-c3cccc(C)c3)c2n1 returned IkB sig inh -0.8%, CRE Fsk mod inconclusive, Peg3 imprint -6.6% and ERK AVP block inconclusive.
For COc1ccc(CNc2ncnc3ccc(-c4ccc(N(C)C)cc4)cc23)c(OC)c1 the results were IkB sig inh 5.2%[11.4 µM], CRE Fsk mod inconclusive, Peg3 imprint -19.3% and ERK AVP block -12.3%.
For COC(=O)C(C)Sc1nc2c(c(=O)[nH]c(=O)n2C)n1CCC(C)C (stereo not drawn) the results were IkB sig inh 0.1%, CRE Fsk mod inconclusive, Peg3 imprint 1.5% and ERK AVP block 31.6µM*.
CCOC(=O)c1cc(-c2ccc3c(c2)OCCO3)nc2c1c(C)nn2CCC#N was read as IkB sig inh 0.9%, CRE Fsk mod 10µM*, Peg3 imprint -17.4% and ERK AVP block -10.4%.
For COC(=O)C/C=C\[C@@H](C)[C@@H](/C=N\O[C@@H](C)c1cn([C@H]2COC[C@H]2O)nn1)NS(=O)(=O)c1ccc(C)cc1 the results were ERK AVP block 12.9%[11.5 µM].
Screening COc1ccc(-n2c(NC(=O)c3ccco3)c(C#N)c3nc4ccccc4nc32)cc1 returned IkB sig inh -3.2%, CRE Fsk mod inconclusive, Peg3 imprint -3.2% and ERK AVP block -26.1%.
Screening COc1ccc(-c2nc3cnc(OC)nc3n(C[C@H]3CCCO3)c2=O)cc1 returned IkB sig inh 0.1%[11.4 µM], CRE Fsk mod 10µM*, Peg3 imprint 3.1% and ERK AVP block -10.3%.
`COc1ccc(NC(=O)CSc2nc3ccccc3c(=O)n2-c2ccc3c(c2)OCO3)c(OC)c1` gave IkB sig inh -2.1%, CRE Fsk mod 3.98µM*, Peg3 imprint -3.6% and ERK AVP block -15.1%.
O=C(CSc1nc(-c2ccccc2)cs1)NC(=O)NCc1ccco1 was read as IkB sig inh inconclusive, CRE Fsk mod 13.0%, Peg3 imprint -70.6% and ERK AVP block 25.1µM*.
`O=C(Cl)c1cccc([N+](=O)[O-])c1` gave IkB sig inh 1.0%, CRE Fsk mod -7.7%, Peg3 imprint 12.9% and ERK AVP block -26.5%.
For O=C(c1cnn2c(C(F)(F)F)cc(-c3ccco3)nc12)N1CCCCCC1 the results were IkB sig inh -1.5%, CRE Fsk mod inconclusive, Peg3 imprint -3.9% and ERK AVP block 8.8%.
COCCn1c(=O)c(-c2cn(C)c3ccccc23)nc2cnc(Oc3cccc(Cl)c3)nc21 was read as IkB sig inh -0.2%[11.4 µM], CRE Fsk mod 1.26µM*, Peg3 imprint inconclusive and ERK AVP block 23.2%.
Screening c1coc(-c2nc3ccccc3nc2-c2ccco2)c1 returned IkB sig inh 3.8%, CRE Fsk mod 12.6µM*, Peg3 imprint -15.9% and ERK AVP block -6.3%.
CCCCn1c(NCc2ccccc2O)nc2ccccc21 was read as IkB sig inh inconclusive, CRE Fsk mod -18.1%, Peg3 imprint -19.0% and ERK AVP block 25.1µM*.
`O=C1OCCC1Sc1nc2ccccc2n1-c1ccccc1` (stereo not drawn) gave IkB sig inh 0.4%, CRE Fsk mod 22.8%, Peg3 imprint -8.0% and ERK AVP block 15.8µM*.
N#Cc1c2n(c3c(=O)n(Cc4ccccc4Cl)cnc13)CCCC2 was read as IkB sig inh -1.3%, CRE Fsk mod inconclusive, Peg3 imprint -4.8% and ERK AVP block -26.8%.
`C[Si](C)(C)Cl` gave IkB sig inh -2.4%, CRE Fsk mod -11.1%, Peg3 imprint -4.2% and ERK AVP block 19.2%.
For COCCOC(=O)C(C#N)c1nc2ccccc2nc1N1CCCC1 (stereo not drawn) the results were IkB sig inh -0.4%, CRE Fsk mod 15.8µM*, Peg3 imprint -10.1% and ERK AVP block inconclusive.
`CCOCCN1CCN(c2c(C)c(C)nc3cc(-c4cc(OC)cc(OC)c4)nn23)CC1` gave IkB sig inh -1.3%, CRE Fsk mod 3.16µM*, Peg3 imprint 7.8% and ERK AVP block inconclusive.
`COc1cccc(-c2ccc3ncnc(NCc4ccccc4OC)c3c2)c1` gave IkB sig inh inconclusive, CRE Fsk mod inconclusive, Peg3 imprint 0.9% and ERK AVP block inconclusive.
For C=C1C(=O)O[C@H]2C[C@@]3(C)CCCC(=C)[C@@H]3C[C@H]12 the results were IkB sig inh 4.4%[11.4 µM] and CRE Fsk mod inconclusive.
`O=C(NCc1ccco1)c1cnn2c(C(F)F)cc(-c3ccccc3)nc12` gave IkB sig inh 1.4%, CRE Fsk mod inconclusive, Peg3 imprint 18.0% and ERK AVP block -24.2%.
CCCCn1c(NCc2ccc(OC)cc2O)nc2ccccc21 was read as IkB sig inh inconclusive and Peg3 imprint -7.6%[10.9 µM].
Screening CCCCN(CC)CCCNC(=O)c1cc2c(=O)n(C)c3ccccc3c2n1C returned IkB sig inh 1.5%, CRE Fsk mod 12.2%, Peg3 imprint -5.3% and ERK AVP block 10.7%.
Screening CC(C)(C)C1CCc2c(sc(NC(=O)CCC(=O)O)c2C(=O)Nc2ccccc2C(F)(F)F)C1 (stereo not drawn) returned IkB sig inh inconclusive and Peg3 imprint -7.1%[10.9 µM].
`Cc1nc2cnc(Nc3ccccc3)nc2n(CCc2ccccc2)c1=O` gave IkB sig inh -0.1%[11.4 µM], CRE Fsk mod 15.8µM*, Peg3 imprint -9.0% and ERK AVP block -4.6%.
CCN(CC)COC(=S)S was read as IkB sig inh 1.6%[11.4 µM], CRE Fsk mod 11.9%[7.6 µM], Peg3 imprint -35.3%[10.9 µM] and ERK AVP block 2.2%[11.5 µM].
For COc1ccc(CNc2ncnc3ccc(-c4c(C)noc4C)cc23)c(OC)c1 the results were IkB sig inh inconclusive, CRE Fsk mod 5.01µM*, Peg3 imprint -9.0% and ERK AVP block inconclusive.
`COc1c2ccoc2nc2c(OC)c(OCC(O)C(C)(C)O)ccc12` (stereo not drawn) gave IkB sig inh -3.5%, CRE Fsk mod 18.7%, Peg3 imprint 3.1% and ERK AVP block 9.4%.
COc1cccc(-c2ccc3ncnc(NCc4ccc(OC)cc4OC)c3c2)c1 was read as IkB sig inh 2.3%[11.4 µM], CRE Fsk mod 1.58µM*, Peg3 imprint -17.2% and ERK AVP block -13.7%.
`COc1ccc(-n2c(SCC(=O)Nc3ccc4c(c3)OCO4)nc3ccccc3c2=O)cc1` gave IkB sig inh -1.6%, CRE Fsk mod -1.7%, Peg3 imprint -8.2% and ERK AVP block -9.3%.

Screens (PubChem BioAssay)
